# Screens from PubChem BioAssay.
# Shiga inhibitor – A qHTS for Small Molecule Inhibitors of Shiga Toxin; Vero cells, Shiga toxin protein synthesis inhibition reporter; inhibition, % at 38.7 µM; 290,000 compounds, 9.2% hits; in the data active = inhibition mostly above about 28%, no sharp cut-off; inactive = mostly below about 43%; note: 0% is about no effect
# FBPA Giardia inh – qHTS Assay for Inhibitors of Fructose-1,6-bisphosphate Aldolase from Giardia Lamblia; A8B2U2; purified Giardia FBPA; Potency, µM (titrated, usually from 59.6 µM), for inactives: at the highest dose activity, negative = inhibition, most hits filed as inhibitors; 290,000 compounds, 0.71% hits; note: potency is the fitted concentration of half-maximal effect; % is set by controls: 0 for no effect and ±100 for the full control effect; nearly all actives have a fitted effect of over 55% in size
# Target sequence (A8B2U2 whole entry, looked up): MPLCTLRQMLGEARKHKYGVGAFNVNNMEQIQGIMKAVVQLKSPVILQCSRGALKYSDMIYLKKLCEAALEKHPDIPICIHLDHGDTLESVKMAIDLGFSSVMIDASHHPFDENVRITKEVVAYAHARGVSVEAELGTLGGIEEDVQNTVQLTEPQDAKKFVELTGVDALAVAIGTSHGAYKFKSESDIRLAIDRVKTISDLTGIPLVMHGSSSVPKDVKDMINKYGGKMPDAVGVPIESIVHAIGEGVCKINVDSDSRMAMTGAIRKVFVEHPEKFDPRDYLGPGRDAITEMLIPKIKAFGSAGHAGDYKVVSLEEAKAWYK
#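 Giardia FBPA (40 nM reagent) was preincubated 10 min at RT with compound (up to 57.5 uM final), then substrate plus GAPDH/TPI/NAD/arsenate coupling system with diaphorase/resazurin was added; resorufin fluorescence (525/598 nm) was read after 20 min.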
# TbPYK inhibitor – qHTS of Trypanosoma Brucei Inhibitors. pyruvate kinase (Trypanosoma brucei), Q57TT1. TbPYK enzyme, Kinase-Glo Plus ATP luminescence, 45 min. AID 624173, 2012. Potency, µM (top dose mostly 76.8 µM), inactives show at the highest dose activity, negative = inhibition, actives largely listed as inhibitors. 410,000 compounds, 0.12% hits; note: potency is the fitted concentration of half-maximal effect; % is set by controls: 0 for no effect and ±100 for the full control effect; nearly all actives have a fitted effect of over 50% in size
#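 Luminescence from Kinase-Glo Plus, added after a 45-minute room-temperature reaction, served as the end-point read-out. The enzyme and substrate were preincubated with compound before ADP (130 uM final) initiated turnover. Concentration-effect curves came from normalized qHTS data.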
# Cycloheximide cs – Cycloheximide Counterscreen for Small Molecule Inhibitors of Shiga Toxin; cell reporter, cycloheximide protein synthesis inhibition counterscreen; max response, %; 300,000 compounds, 12% hits; AID 2314, 2010; in the data active = max response mostly above about 13%, no sharp cut-off; inactive = mostly below about 14%; note: read at 38.3 µM for the half of the compounds with a filed dose; 0% is about no effect
# LmPK inhibitor – qHTS Assay for Inhibitors of Leishmania Mexicana Pyruvate Kinase (LmPK); Q27686; purified LmPK, Kinase-Glo ATP luminescence, 1 h; Potency, µM (titrated, usually from 57.5 µM), inactives show at the top dose activity change, negative = inhibition, hits mostly inhibitors; 290,000 compounds, 0.37% hits; note: potency is the fitted concentration of half-maximal effect; % is set by controls: 0 for no effect and ±100 for the full control effect
#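 qHTS format; LmPK 0.1 nM; substrates PEP 0.5 mM and ADP 0.1 mM. One-hour room-temperature incubation, then coupled luciferase luminescence; 0.5 nM enzyme wells mark activation.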
# Sm TGR block – qHTS Assay for the Inhibitors of Schistosoma Mansoni Peroxiredoxins; Potency, µM (highest dose often 114 µM), inactives show top-dose activity change, negative = inhibition, usual class: inhibitors; AID 485364, 2010; purified TGR, DTNB reduction, TNB absorbance 405 nm; 360,000 compounds, 3% hits; note: potency is the fitted concentration of half-maximal effect; % is set by controls: 0 for no effect and ±100 for the full control effect; nearly all actives have a fitted effect of over 60% in size
#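 TGR 20 nM + NADPH 100 uM (dispensed conc.), cpd preinc 15 min RT; start with NADPH (500 uM addition) then DTNB (15 mM addition). Kinetic TNB absorbance, 405 nm filter. Four-parameter Hill fit across titration.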
# The depositor's hits bear a star; u = inconclusive; x = not tested or not shown; [ ] = another dose, or the depositor's remark. Only a selection was taken, and hits are over-represented in it overall. Unless noted, calls come from the whole dose curve; as a rule, active = well fitted curve in the direction sought with a large enough effect; inconclusive = small, poorly fitted or top-dose-only effect, or another doubt; inactive = no such curve, though single readings can be large; an effect the other way counts as inactive or inconclusive.
SMILES,Shiga inhibitor,FBPA Giardia inh,TbPYK inhibitor,Cycloheximide cs,LmPK inhibitor,Sm TGR block
Cc1c(C(=O)Nc2cccc([N+](=O)[O-])c2)csc1-c1ccccc1,83*,-24%,6%,46*,-2%,-2%
C=CCc1ccc(OCCn2nnc3ccccc32)c(OC)c1,53*,4%,6%,50*,-7%,7%
Cc1nc(NCc2ccccc2)c2nc(-c3ccccc3)n(CC3CCN(C)CC3)c2n1,x,4%,x,x,x,x
CN(C)S(=O)(=O)c1ccc(Cl)c(NC(=O)C2CCN(S(=O)(=O)c3cccs3)CC2)c1,x,x,0%,x,x,1%
CCOc1ccc(-n2c(SCc3ccc(C(=O)OC)o3)nc3c([nH]c4ccccc43)c2=O)cc1,x,x,-2%,x,x,2%
C[C@H](N)c1nnc(SCC(=O)N(C)C)o1,17,-18%,-13%,17*,-3%,-2%
O=C(c1cccs1)N1CC=C(c2ccccc2)CC1,x,x,-10%,x,x,-11%
O=C(/C=C/Nc1ccc(Br)cc1F)c1ccccc1,41*,2%,u,38*,-30%,2%
O=C(Nc1nnc(C2CCCCC2)s1)c1cccs1,22,3%,4%,28*,1%,2%
COc1ccc2cc(C#N)c(N3CCOCC3)nc2c1,-3,4%,-1%,-2,-5%,0%
COc1ccc2nc(NC(=O)c3ccc(-c4cccc([N+](=O)[O-])c4)o3)sc2c1,31,2%,x,10,10%,-1%
O=S(=O)(c1ccc(NC(=S)Nc2ccc(OC(F)F)cc2)cc1)N1CCOCC1,6,-16%,5%,-5,0%,45µM*
CC(=O)N1/C(=C/c2ccc(N(C)C)cc2)C(=O)c2ccccc21,22,-10%,-9%,22*,-9%,28µM*
O=C(Nc1nnc(SCc2ccccc2)s1)c1cccs1,22,17%,-6%,11,-27%,-1%
O=[N+]([O-])c1ccc(Oc2cccc3cccnc23)c([N+](=O)[O-])c1,-8,20µM*,-12%,-2,2%,1%
CCOc1ccccc1OCCCC(=O)Nc1nc2ccccc2[nH]1,-2,1%,0%,5,5%,3%
CC1(C(=O)NS(=O)(=O)c2ccccc2Cl)CCN1C(=O)Cc1cccc2ccccc12 (stereo not drawn),x,x,-10%,x,x,x
O=C(Nc1nc2ccc(SC(F)F)cc2s1)c1ccc(NS(=O)(=O)c2ccc(F)c(F)c2)cc1,79*,-1%,-4%,41*,0%,4%
COc1ccc(-n2nc([N+](=O)[O-])c(=NCCC3=CCCCC3)n2O)cc1,46,-8%,-1%,32*,0%,-2%
CC1=NN(c2ccc(C(=O)O)cc2)C(=O)CC1,44*,0%,-9%,29*,1%,4%
COc1ccc(-c2cc(=NCC(=O)O)c3ccccc3o2)cc1,62*,-5%,4%,28*,1%,-17%
CC(NC(=O)c1ccccc1F)C(=O)O (stereo not drawn),-25,6%,0%,-6,-2%,-14%
O=C(Nc1nc2ccccc2[nH]1)c1ccc(F)c(S(=O)(=O)N2CCOCC2)c1,44*,1%,4%,50*,-8%,-6%
COc1ccc(/C=C(\C#N)c2nc(-c3cc4c(ccc5ccccc54)oc3=O)cs2)cc1O,-4,x,2%,-2,x,3%
O=C(CCc1nnc(-c2ccccc2)o1)NCC1CCN(C2CCCC2)CC1,-1,1%,1%,4,1%,-8%
SMILES,Shiga inhibitor,FBPA Giardia inh,TbPYK inhibitor,Cycloheximide cs,LmPK inhibitor,Sm TGR block
COc1cc(/C=C(/C#N)C(=O)Nc2ccccc2)c(Br)cc1OCc1ccc(C(=O)O)cc1,11,10%,-1%,7,1%,-7%
COc1ccc(NC(=O)c2ccc(=O)oc2)cc1,13,7%,8%,2,-7%,45µM*
CCc1nc2c(cnn2-c2ccc(Cl)cc2)c(=O)n1-c1ccc(OC)c(Cl)c1,x,x,-3%,x,x,4%
Oc1c(C(c2ccccc2)N2CCC(O)CC2)sc2nc(-c3ccco3)nn12 (stereo not drawn),x,x,9%,x,x,1%
COc1ccc(-c2nc(CCl)cs2)cc1OC,45*,-25%,-7%,29*,-2%,u
COCCn1c(=O)c(C)nc2cnc(Oc3ccccc3)nc21,x,-4%,x,x,x,x
COc1ccc2c(=O)c3c(=O)n(Cc4ccco4)c(-c4ccccc4)nc3oc2c1,-16,9%,-16%,13,4%,32µM*
CCn1c(C)c(C)c2cc(C(=O)NCC(C)c3ccccc3)ccc21 (stereo not drawn),x,x,13%[15.4 µM],x,x,19%
COc1ccc2nc(NC(=O)C3COc4ccccc4O3)sc2c1 (stereo not drawn),77*,0%,0%,30*,6%,-5%
COc1ccccc1N1CCN(C2CC(=O)N(c3cccc(Br)c3)C2=O)CC1 (stereo not drawn),-6,-25%,2%,1,-4%,45µM*
CCN(CC)C(=O)C1=C(C)N(Cc2ccc(F)cc2)C(=O)C(CC(=O)NCc2ccco2)C1 (stereo not drawn),x,x,0%,x,x,x
CCc1ccccc1NC(=O)Cn1nnc(C(=O)OC)c1C(=O)OC,x,x,-1%,x,x,6%
C=CCNC(=O)c1c(Cl)cnn1-c1ccc(C)cc1,69*,2%,0%,44*,2%,-16%
C/C(Cn1cnc([N+](=O)[O-])n1)=N\NC(=O)c1ccc(Br)cc1,44*,-11%,-1%,18*,0%,-1%
CCOc1ccc(/C=C/c2[nH]c(=O)[nH]c(=O)c2[N+](=O)[O-])cc1,x,2%,-1%,-3,0%,-17%
CC(C)(C)c1cc(Cl)ccc1OCCOCCN1CCCC1,-16,u,-16%,-2,0%,-10%
O=C(Nc1ccc(Nc2ccccc2)cc1)c1ccc(Cl)cc1,x,x,3%,x,x,x
CC1(Cc2ccc(Cl)cc2)C(=O)Nc2c(Cl)cccc21 (stereo not drawn),x,x,-1%,x,x,x
O=C(Nc1ccccc1)O[C@@H]1C[C@H]2CCCC(=O)N3CC[C@@H](C1)[C@@H]23,x,x,-10%,x,x,x
COc1cc(NC(=O)/C=C/c2ccccc2[N+](=O)[O-])cc(OC)c1,19,-1%,-5%,15*,-4%,-6%
O=C(Nc1sc2c(c1C(=O)O)CCCCC2)c1ccccc1,104*,u,4%,42*,-22%,2%
